Hits are enriched below; roughly 0.24% of the tested compounds scored in any of these assays.
mcGAS inh = inhibitors of mouse cGAS; Q8C6L5; recombinant cGAS, Kinase-Glo ATP depletion luminescence; inhibition, % at 12.5 µM; hit rate 0.15% among 160,000; AID 1259399
NPYLR7 agonist = activates Aedes aegypti NPYLR7 receptor; HEK293T NPYLR7/Galpha15, GCaMP6s calcium fluorescence; activation, % at 10 µM; hit rate 0.15% among 270,000; in the data active = activation above about 40%
hcGAS inh = human cGAS inhibition | Q8N884 | recombinant h-cGAS, ATP depletion, Kinase-Glo luminescence | inhibition, % at 12.5 µM | hit rate 0.081% among 290,000
Target sequence (Q8N884 whole entry, looked up): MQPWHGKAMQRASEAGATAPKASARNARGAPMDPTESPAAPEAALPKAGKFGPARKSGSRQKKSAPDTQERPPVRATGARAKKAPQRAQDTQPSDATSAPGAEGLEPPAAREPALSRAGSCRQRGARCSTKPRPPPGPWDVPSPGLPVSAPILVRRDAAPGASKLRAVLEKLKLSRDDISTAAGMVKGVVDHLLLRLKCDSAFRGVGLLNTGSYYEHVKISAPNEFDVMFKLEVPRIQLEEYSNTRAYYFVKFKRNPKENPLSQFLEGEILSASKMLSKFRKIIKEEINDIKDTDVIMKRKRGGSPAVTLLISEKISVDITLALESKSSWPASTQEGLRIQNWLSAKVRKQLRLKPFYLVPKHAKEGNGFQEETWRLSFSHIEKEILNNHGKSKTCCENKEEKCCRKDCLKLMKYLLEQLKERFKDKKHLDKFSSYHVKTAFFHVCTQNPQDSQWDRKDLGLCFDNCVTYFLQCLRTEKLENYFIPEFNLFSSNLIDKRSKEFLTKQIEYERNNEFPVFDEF
Each line names hits and unclear results; the compound was inactive in the other large screens; ! = not confirmed by another sample. Cut-off read from the data, not from the text of the source, unless noted: active = inhibition above about 40%; inactive = the rest.

COc1cc(Br)c(OC)c(C(=O)O)c1	none (no result: mcGAS inh)
Cc1cc2c(C(C)C)c(O)c(O)c(C=O)c2c(O)c1-c1c(C)cc2c(C(C)C)c(O)c(O)c(C=O)c2c1O	mcGAS inh 48!
CC(=NNc1ncnc2sc(C)c(C)c12)c1ccccn1	NPYLR7 agonist 59.2, hcGAS inh 45.1 (no result: mcGAS inh)
Cc1cc(C=C2SC(N)=NC2=O)c(C)n1C1CC1	none (no result: mcGAS inh)
O=c1[nH]c(CCl)nc2c1cnn2Cc1ccccc1	mcGAS inh 54
O=C(c1snc2c(=O)n(Cc3ccccc3)c(=O)[nH]c12)N1CCSCC1	NPYLR7 agonist 65 (no result: mcGAS inh)
NC(=S)NN=C(C(=O)c1ccccn1)c1ccccn1	none (no result: mcGAS inh)
COc1ccc(CN(Cc2nc(C(=O)N3CCN(C)CC3)co2)C(C)C)c(OC)c1	none
O=C1c2ccccc2C(=O)C1c1ccnc2ccccc12	NPYLR7 agonist 103
CCCc1ccccc1N1C(=O)CSC1c1ccc(NC(=O)CCl)cc1 (stereo not drawn)	NPYLR7 agonist 42
CCCCC(=O)Nc1sc2c(c1-c1nc3ccccc3s1)CCN(C(C)=O)C2	none (no result: mcGAS inh)
Cn1cccc1C(=O)N/N=C\C1=Cc2cc(Cl)ccc2OC1	none (no result: mcGAS inh)
CCc1ccc(S(=O)(=O)Nc2ccc3c(c2)N(S(C)(=O)=O)CCC3)s1	none
O=C(NCc1cccc(C(F)(F)F)c1)c1csc(CSc2nnc(-c3ccncc3)n2-c2cccc(C(F)(F)F)c2)n1	none
Cc1cccc(-c2ccc(C(=O)N(C)CC3COc4ccccc4O3)cn2)c1C (stereo not drawn)	none
NS(=O)(=O)c1ccc(NC(NC(=O)c2ccco2)C(=O)c2ccc(Cl)cc2)cc1 (stereo not drawn)	NPYLR7 agonist 45 (no result: mcGAS inh)
O=C(O)CSc1ccc2c3c(cccc13)C(=O)c1ccccc1-2	mcGAS inh 66, NPYLR7 agonist 94, hcGAS inh 76
O[C@@H]1CN(Cc2ccncc2Cl)CC[C@H]1c1ccc2c(c1)OCO2	NPYLR7 agonist 49 (no result: mcGAS inh)
O=c1oc(C=Cc2ccco2)nc2sc3c(c12)CCCC3	none (no result: mcGAS inh)
CC(c1ccccc1)N(Cc1cccc(Cl)c1)Cc1nc(C(=O)NCc2ccc(F)cc2)co1 (stereo not drawn)	none
NC(=O)CN1c2cccc3cccc(c23)S1(=O)=O	NPYLR7 agonist 106 (no result: mcGAS inh)
COc1ccc2c(C)nc(N=C(N)N)nc2c1	NPYLR7 agonist 59 (no result: mcGAS inh)
CC(N)=C(C#N)C(=O)Cn1cc(C(F)(F)F)cc(Cl)c1=O	none (no result: mcGAS inh)
CCCCSc1nnc2c(n1)OC(c1ccc(OC)cc1OC)Nc1ccccc1-2 (stereo not drawn)	none
CCOC(=O)C1CCCN(c2nc3nonc3nc2N2CCSCC2)C1 (stereo not drawn)	NPYLR7 agonist 45!
Cc1ccc(N2C(=O)NC(=O)/C(=C\c3cccs3)C2=O)cc1	NPYLR7 agonist 65.2
CNc1nc(NCc2ccccc2)c2sccc2n1	none (no result: mcGAS inh)
C=c1[nH]n(-c2ccccc2)c(=O)c1=CC=C1N(C)c2ccccc2C1(C)C	none (no result: mcGAS inh)
O=c1oc2c(CN3CCN(CCO)CC3)c(O)ccc2cc1-c1ccccn1	none (no result: mcGAS inh)
CCOc1cc(C=CC(=O)c2ccc3c(c2)OCCO3)cc(Br)c1OCC	none
OCC1OC(Oc2ccccc2Cl)C(O)C(O)C1O (stereo not drawn)	none
CC(OC(=O)c1ccc(CO)cc1)C(=O)N(C)c1ccccc1 (stereo not drawn)	none (no result: mcGAS inh)
CCCCN1CCC(COC(=O)c2cc(Cl)c(N)c3c2OCCO3)CC1	mcGAS inh 91
COCC(=O)N1CCCC(C(=O)NC2CCCC[C@H]2NC(=O)c2ccccc2)C1 (stereo partly drawn)	none (no result: NPYLR7 agonist)
COc1ccc(CN(C(=O)Nc2ccc(Cl)c(Cl)c2)C(C)C)cc1OS(C)(=O)=O	none
Cn1c(C(=O)NC2CCCC2)cc2c(=O)n3ccccc3nc21	none
COc1ccc(NC(=O)c2ccoc2C)c(N2CCN(C(C)=O)CC2)n1	none (no result: mcGAS inh)
COc1cccc(OC)c1OCCCOc1ccc([N+](=O)[O-])cc1	none (no result: mcGAS inh)
N#CCCCSc1nc2cc(S(=O)(=O)N3CCOCC3)ccc2n1CC1CCCO1 (stereo not drawn)	none
N#CC1C(=N)Oc2cc(N)ccc2C1c1c(Cl)cccc1Cl (stereo not drawn)	NPYLR7 agonist 160
CCC(CC)NC(=O)CN1c2cccc3cccc(c23)S1(=O)=O	none (no result: mcGAS inh)
CCC(=O)c1cc(Br)ccc1OCc1ccc(C)cc1	none (no result: mcGAS inh)
COc1ccc(/C=C2\Oc3c4c(cc(C)c3C2=O)OCN(Cc2ccncc2)C4)cc1	none
CCN(CC)C(=O)COC(=O)c1cccc(N2CC(=O)C(c3nc4ccccc4s3)C2=N)c1 (stereo not drawn)	none
Brc1c(Br)c(Br)c2[nH]cnc2c1Br	none
O=C1NC(=O)C2C1Sc1[nH]c(=O)sc1C2c1ccco1 (stereo not drawn)	hcGAS inh 45 (no result: mcGAS inh)
C[n+]1ccc(C=CC(=O)c2ccc3c4c(cccc24)CC3)cc1	none
CCCC(=O)NC(N)=Nc1nc(C)c2cc(C)ccc2n1	none
Cc1[nH]c(/C=C2\C(=O)Nc3ccccc32)c(C)c1CCC(=O)O	NPYLR7 agonist 74 (no result: mcGAS inh)
CC(C)Nc1ncc(C(=O)NC2CC(=O)N(CCc3ccccc3)C2)cn1 (stereo not drawn)	none (no result: mcGAS inh)
Nc1ncnc2c1ncn2C1OC(COP(=O)(O)OP(=O)(O)OP(=O)(O)OP(=O)(O)OCC2OC(n3cnc4c(N)ncnc43)C(O)C2O)C(O)C1O (stereo not drawn)	none
CCN(CC)c1ccc(/C=C2\SC(=S)N(CC(=O)O)C2=O)c(O)c1	NPYLR7 agonist 93
O=C(Nc1cccc(-c2nnco2)c1)C1CCCCC1	NPYLR7 agonist 85.8 (no result: mcGAS inh)
COc1ccc(C2c3sc(=O)[nH]c3SC3C(=O)NC(=O)C32)cc1 (stereo not drawn)	none (no result: mcGAS inh)
Cc1cc(Cl)ccc1NC(=O)c1nc(C)n2c1CCCC2	none (no result: mcGAS inh)
O=C(O)c1c[nH]c2cc(C(F)(F)F)ccc2c1=O	none
O=C(O)c1c[nH]c2c(ccc3ccccc32)c1=O	mcGAS inh 42
C=CCOc1ccc(C=C(C#N)C(=O)c2ccc(OC)cc2)cc1	mcGAS inh 58
COc1ccc(NC(=O)N2CCN(CCCOC(c3ccc(Cl)cc3)c3ccc(Cl)cc3)CC2)c(C)c1	none
Cc1c2ccccc2[nH]c2c1oc1cc(=O)ccc12	none (no result: mcGAS inh)
O=C1CSC(=S)N1N=Cc1ccc(-c2nc3ccccc3s2)o1	none (no result: mcGAS inh)
OC[C@H]1O[C@@H](n2cnc3c(NC4CCCC4)nc(Cl)nc32)[C@@H](O)C1O (stereo partly drawn)	none (no result: mcGAS inh)
COCc1[nH]n2c(=O)cc(Cc3ccccc3)nc2c1-c1ccccc1	hcGAS inh 56 (no result: mcGAS inh)
CNC(=S)N1CCc2ccccc21	none (no result: mcGAS inh)
O=C(c1cccnc1Cl)N1CCOC(COCc2ccccc2F)C1 (stereo not drawn)	NPYLR7 agonist 51
N#Cc1ccc(CSCCN2c3cccc4cccc(c34)S2(=O)=O)cc1	none (no result: mcGAS inh)
Cc1cc2c(c(-c3cccs3)c1)OC(CN)C2 (stereo not drawn)	none (no result: mcGAS inh)
CSc1ccc(Cn2cc(C(=O)NCc3cccc(C(F)(F)F)c3)sc2=O)cc1	none (no result: mcGAS inh)
CNc1nc2cnc(-c3ccc(OC)c(OC)c3)cc2n1Cc1ccccc1	none
Cc1cc(C)nc(SCc2cc(=O)n3[nH]c(C)c(-c4ccccc4)c3n2)n1	none (no result: mcGAS inh)
N#CC1C(=N)Oc2cc(N)ccc2C1c1ccccc1I (stereo not drawn)	none (no result: mcGAS inh)
O=c1oc2c(Br)c(O)c(Br)cc2s1	mcGAS inh 75.7, hcGAS inh 41.2
Cc1ccc(C)c(S(=O)(=O)NC(C)c2ccc(-c3csc(C)n3)cc2)c1 (stereo not drawn)	none

Screening results: PubChem BioAssay, Fisher Drug Discovery Resource Center
